Source: PubChem BioAssay
Only some compounds are listed: those with a hit (about 1.3% of all), similar ones and a draw of the others.
RPL19A TOR yeast: alters RPL19A-GFP fluorescence in TOR pathway yeast screen; percent response vs DMSO, % at 10 µM; S. cerevisiae RPL19A-GFP strain, flow cytometry, 3 h; stronger effect = lower value; 330,000 compounds, 0.3% hits;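 active = percent response vs DMSO below 50%; inconclusive = fewer than 70 events counted for the yeast strain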;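 note: median channel GFP fluorescence of the barcoded RPL19A-GFP strain; ratio of sample median GFP to plate DMSO average so 100% = DMSO; lower means less RPL19A-GFP as with rapamycin TOR inhibition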
CIT2-GFP yeast: yeast TOR pathway CIT2-GFP modulation. 320,000 compounds, 0.065% hits. AID 2029. GFP response vs DMSO, % at 10 µM. S. cerevisiae CIT2-GFP strain, flow cytometry, 3 h; 100 means same as DMSO wells;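 active = GFP response relative to DMSO above a set limit, near the screen mean plus 3 SD, cut at about 150% in these data; inconclusive = Fewer than 70 cells measured for a yeast strain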;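 note: ratio of well median GFP fluorescence to mean of DMSO wells on the plate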
LAP4 TOR yeast: modulators of TOR pathway LAP4-GFP in S. cerevisiae; S. cerevisiae LAP4-GFP multiplex, flow cytometry GFP, 3 h; median GFP as percent of DMSO wells; GFP response vs DMSO, % at 10 µM; 320,000 compounds, 0.34% hits;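 active = GFP response vs DMSO above a set limit, about the screen mean plus 3 SD, cut at about 150% in these data; inconclusive = under 70 cell events counted for the yeast strain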
AGP1 TOR yeast: alters AGP1-GFP fluorescence in TOR pathway yeast screen; S. cerevisiae AGP1-GFP multiplex flow cytometry, 3 h; GFP as percent of DMSO wells; GFP response vs DMSO, % at 10 µM; 320,000 compounds, 0.02% hits; AID 2066;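 active = GFP response relative to DMSO above a set limit, near screen average plus 3 SD, cut at about 150% in these data; inconclusive = fewer than 70 cells counted for the yeast strain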;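 note: median GFP channel fluorescence of the gated AGP1 strain per well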
MEP2 TOR yeast: yeast TOR pathway MEP2-GFP modulation; 330,000 compounds, 0.51% hits; S. cerevisiae MEP2-GFP strain, flow cytometry GFP, 3 h; 100% = DMSO control level; GFP response vs DMSO, % at 10 µM; AID 2016;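 active = GFP response versus DMSO above a set limit, roughly screen mean plus 3 SD, cut at about 180% in these data; inconclusive = fewer than 70 cells counted for a yeast strain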;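 note: median GFP fluorescence of the barcode-gated MEP2-GFP cells per well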
Efflux pump mplx: inhibitors of Candida antifungal efflux pumps expressed in yeast. S. cerevisiae Candida pump triplex, Nile Red efflux. inhibition, % at 10 µM. 330,000 compounds, 0.44% hits;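 active = plate passing quality check with inhibition over a set limit, or well fluorescence over plate mean plus 4 SD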;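 note: Nile Red retained in pooled yeast measured as flow cytometry median fluorescence; 0% = buffer negative control and 100% = Enniatin B positive control; higher means more Nile Red kept so more efflux inhibition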
Numbers without * were called inactive; ? = inconclusive; . = not tested or not shown; [ ] = remark or other dose.

SMILES	RPL19A TOR yeast	CIT2-GFP yeast	LAP4 TOR yeast	AGP1 TOR yeast	MEP2 TOR yeast	Efflux pump mplx
CCOc1ccc(NC(=O)C2CCCN(c3c(CC)c(C)nc4ncnn34)C2)cc1 (configuration not stated)	51	?	79	15	214*[may fluoresce violet]	0
CCC(Sc1nc(=O)cc(N)n1-c1cccc(C)c1)C(=O)Nc1cc(C)on1 (configuration not stated)	100	99	106	101	103	0
O=Nc1c(O)c2ccccc2c2ccccc12	107	81	210*	108	116	0
COc1ccc(CN(C(=O)c2snc(C(N)=O)c2N)C(C(=O)NC2CCCC2)c2cc(OC)ccc2OC)cc1 (configuration not stated)	41*[may fluoresce violet]	?	74	?	302*[may fluoresce violet]	1
CCOc1ccc(S(=O)(=O)n2ccnc2C)cc1	110	108	106	153*	111	0
CC1CCN(S(=O)(=O)c2cccc(-c3cn4cc(Cl)ccc4n3)c2)CC1	93	87	158*	98	93	0
Cc1nc(Oc2ccccc2)c2oc3ccccc3c2n1	57	?	112	?	430*[may fluoresce violet]	0
COc1ccc(/C=C2\C(=O)ON=C2c2ccccc2)cc1OC	105	105	100	104	112	0
Cc1ccc(CNS(=O)(=O)c2cc(F)ccc2CN2C(=O)c3cccnc3C2=O)o1	96	109	91	99	93	0
COc1ccc(-n2nc3c(N4CCC(C(=O)N5CCC(C)CC5)CC4)nnc(C)c3c2C)cc1	51	?	69	?	258*[may fluoresce violet]	0
Cc1ccccc1NC(=O)COC(=O)c1cc(=O)c2ccccc2o1	115	159*	117	103	151	0
O=C(c1ccc([N+](=O)[O-])o1)N1CCN(c2nc3ccc(F)cc3s2)CC1	93	78	163*	90	96	0
O=C(Cn1ccccc1=S)c1ccc(Cl)c(Cl)c1	96	89	105	98	107	0
COc1cc2c(cc1OC)CN(C(=O)/C=C/c1cccc([N+](=O)[O-])c1)CC2	94	81	100	92	95	0
CCN(CC)c1ccc(/C=N/NC(=O)c2cc(C)nc3ccccc23)cc1	50	.	.	.	678*[may fluoresce violet]	0
CCc1ccc(NC(=O)C(C)OC(=O)CC(NC(C)=O)c2ccccc2)cc1 (configuration not stated)	103	96	100	95	103	0
CCOc1ccc(N2CC(C(=O)Nc3ccc(S(=O)(=O)N4CCOCC4)cc3)CC2=O)cc1 (configuration not stated)	64	?	96	26	186*[may fluoresce violet]	0
COc1ccc(C(=O)Nc2c(O)ccc3ccccc23)cc1OC	43*[may fluoresce violet]	?	105	?	489*[may fluoresce violet]	0
C#CCOCCOCCOCCNc1nc(N2CCN(C(=O)CCCCCCCCCCNC(=O)[C@H](CCCCN)n3cc(C[C@@H](C)CC)nn3)CC2)nc(N2CCN(C(=O)CCCCCCCCCCNC(=O)[C@@H]([C@H](C)O)n3cc(C)nn3)CC2)n1	74	94	149	98	101	0
CC(=O)c1ccc(N2CCN(CC(=O)Nc3ccc(N4CCOCC4)cc3)CC2)cc1	91	.	91	95	98	0
O=C(O)Cc1sc(Nc2ccc(F)cc2)nc1-c1cccs1	80	62	195*	66	96	0
Cc1ccc(CCN2CC(C(=O)NCCCN3CCCCCC3)CC2=O)cc1 (configuration not stated)	61	?	103	.	184*[may fluoresce violet]	0
NC(=O)N1N=C2/C(=C/c3ccccc3)CCCC2C1c1ccccc1 (configuration not stated)	102	100	94	107	100	0
COc1cccc(-c2ccc(NC(=O)C3CCCN(CCCn4cccn4)C3)cc2)c1 (configuration not stated)	93	93	96	96	100	-1
CCN(CC)S(=O)(=O)c1ccc(O)c(C(=O)OCC(=O)N2c3ccccc3CC2C)c1 (configuration not stated)	95	93	92	98	95	0
SMILES	RPL19A TOR yeast	CIT2-GFP yeast	LAP4 TOR yeast	AGP1 TOR yeast	MEP2 TOR yeast	Efflux pump mplx
CC(Sc1nnc(C2CC2)n1C1CC1)C(=O)N(C)Cc1cccc(F)c1 (configuration not stated)	99	98	99	101	97	0
Nc1ccc2c(c1)C(=O)C(=O)c1ccccc1-2	100	102	189*	115	145	0
COCc1c(C(=O)N/N=C(/C)c2cccs2)nnn1-c1nonc1N	105	105	101	112	101	0
CC(C)c1nc2c(c(=O)n(C)c(=O)n2C)n1C	85	93	87	81	102	0
CCCCN1CC(=O)N2[C@H]3c4cc(Cl)ccc4OC[C@@H]3[C@H](C(=O)OCC)[C@]2(C)C1=O	92	92	96	92	101	0
COc1ccccc1N1CCN(C(=O)C(Sc2ccccc2)c2ccccc2)CC1 (configuration not stated)	40*[may fluoresce violet]	?	93	.	261*[may fluoresce violet]	0
COc1cc2c(cc1/C=C/C(=O)O)OC(C)C2 (configuration not stated)	93	101	82	92	90	0
CC(=O)c1cccc(NC(=O)C(C)OC(=O)CN2C(=O)NC(C)(C)C2=O)c1 (configuration not stated)	97	97	94	97	96	0
CC(C)OCCCn1c(=N)c(S(=O)(=O)c2ccccc2)cc2c(=O)n3ccccc3nc21	98	94	100	98	96	0
CC(=O)c1cc(NC(=O)c2ccc(C)cc2)c(=O)oc1C	79	74	166*	.	86	0
C/C(=N\NC(=O)c1ccc(Cl)cc1)c1ccc(Br)s1	97	100	98	.	98	0
COc1ccccc1C1C2=C(CCCC2=O)N(CC(=O)O)C2=C1C(=O)CCC2	14*[may fluoresce violet]	?	58	?	257*[may fluoresce violet]	0
CCOc1ccc(-n2c(-c3ccccc3)nnc2-c2ccccc2)cc1	45*[may fluoresce violet]	?	79	.	252*[may fluoresce violet]	0
COc1ccc(NC(=O)Cc2ccsc2)c(OC)c1	46*[may fluoresce violet]	?	81	?	343*[may fluoresce violet]	0
Cc1nnc(N2CCCC(C(=O)Nc3cc(F)ccc3F)C2)c2nn(-c3ccccc3)c(C)c12 (configuration not stated)	105	107	100	106	103	0
NC(=O)CC12CC3CC(C1)CC(CC(N)=O)(C3)C2	99	98	101	105	101	0
CC1(C(=O)OCc2cc(=O)n3cc(Br)ccc3n2)CC1(Cl)Cl (configuration not stated)	84	59	164*	88	90	1
Cc1ccc2nc(NC(=S)NC(=O)c3ccco3)sc2c1	40*[may fluoresce violet]	?	64	?	125	0
